# Data as given in ChEMBL document CHEMBL1157539, “Thousands of chemical starting points for antimalarial lead identification” (Nature, 2010).
# Key:
# Assay type in all cases: functional
# Plasmodium falciparum [1] = test: GSK_TCMDC: Inhibition of Plasmodium falciparum 3D7 in whole red blood cells, using parasite LDH activity as an index of growth. Test compounds present at 2uM
# Plasmodium falciparum [2] = test: GSK_TCMDC: Inhibition of Plasmodium falciparum Dd2 in whole red blood cells, using parasite LDH activity as an index of growth. Test compounds present at 2uM
# HepG2 = test: GSK_TCMDC: Percent inhibition of human HepG2 cell line. Test compounds present at 10uM.
Compound,Inhibition (Plasmodium falciparum [1]),Inhibition (Plasmodium falciparum [2]),Inhibition (HepG2)
NC(CC1CC(=O)N1CC(=O)O)C(=O)O (stereo not drawn),95%,0%,56%
COc1ccc2nc(-c3ccccc3)cc(N/N=C/c3ccc([N+](=O)[O-])o3)c2c1,100%,99%,90%
O=C(NC1CC1)c1ccc(N2CCCC(COc3ccc4c(c3)CCCC4)C2)nc1 (stereo not drawn),85%,65%,0%
O=C(Nc1cccc(CN2CCCN(Cc3ccsc3)CC2)c1)c1ccc(-c2ccccc2)cc1.O=C(O)C(F)(F)F,90%,11%,30%
Clc1ccc(-c2cc3c(NCc4ccncc4)nccc3s2)cc1,98%,8%,26%
CCC(CC)(CCC#N)CN(C[C@@H](O)[C@H](Cc1ccccc1)NC(=O)OC(C)(C)C)S(=O)(=O)c1ccc(OC)cc1,82%,66%,0%
Br.CC1(C)NC(N)=NC(=N)N1OCCCCCCOc1ccc(Cl)c2ccccc12,91%,94%,62%
CC(=O)NC1=NC(C)(C)N(OCc2ccc(Cl)c(Cl)c2)C(NC(C)=O)=N1,94%,97%,68%
Cl.O=C(NC1CCC(CCN2Cc3cccc(F)c3C2)CC1)c1cccc(-c2cccnc2)c1 (stereo not drawn),98%,82%,16%
COc1ccc(NC(=O)CCNc2cc(C)nc(NCCc3ccccc3)n2)cc1.O=C(O)C(F)(F)F,85%,0%,3%
CCCC1(NC[C@@H](O)[C@H](Cc2ccccc2)NC(=O)c2cc(NCC)cc(N3CCCCS3(=O)=O)c2)CCC1.Cl,100%,86%,0%
